ELG1 repair inh: qHTS screen for small molecules that inhibit ELG1-dependent DNA repair in human embryonic kidney (HEK293T) cells expressing luciferase-tagged ELG1; 2.3% of 330,000 active; Potency, µM (series often up to 46.1 µM), without a hit: top-dose activity change, negative = inhibition, most hits filed as inhibitors; HEK293T ELG1-luciferase reporter, luminescence, 16 h; DNA damage induced by 5-fluorouridine; AID 504467, 2011; further: nearly all actives have a fitted effect of over 55% in size
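Cells (2,000 per well) received 5-fluorouridine plus test compound or DMSO and were incubated 16 hr at 37 °C, 5% CO2. Luciferase activity was read by luminescence 30 min after ONE-Glo addition; signal suppression marked inhibition of damage-induced ELG1 function.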
VP16 counter: VP16 counterscreen qHTS for inhibitors of ROR gamma transcriptional activity | Drosophila S2 Gal4-VP16 UAS-luciferase, luminescence, 20 h | Potency, µM (series often up to 53.6 µM), inactives show at the top dose activity, negative = inhibition, most hits filed as inhibitors | 3.5% of 310,000 active | AID 2546, 2010;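 further: Gal4-VP16 expression switched on by copper sulfate through the metallothionein promoter; nearly all actives have a fitted effect of over 50% in size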
DT40 TDP1 CPT: qHTS for Inhibitors of human tyrosyl-DNA phosphodiesterase 1 (TDP1): qHTS in cells in presence of CPT | chicken DT40 Tdp1-/-;hTDP1 cells + 20 nM CPT, ATP luminescence, 48 h | Potency, µM (doses to about 46.2 µM), inactives show at the top dose activity change, negative = growth inhibition, most hits filed as inhibitors | 12% of 420,000 active | AID 686979, 2013; further: nearly all actives have a fitted effect of over 55% in size
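Chicken DT40 Tdp1-/- cells stably complemented with human TDP1 were seeded at 400 cells/well in medium containing 20 nM camptothecin, exposed to pin-transferred compounds, and grown at 37 °C for at least 48 hr. Viability was read as ATP luminescence.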
RORg inh: qHTS for inhibitors of ROR gamma transcriptional activity. Nuclear receptor ROR-gamma (Mus musculus), P51450. AID 2551, 2010. Drosophila S2 Gal4-RORgamma UAS-luciferase reporter, 20 h. Potency, µM (top dose mostly 53.6 µM), without a hit: top-dose activity change, negative = inhibition, hits mostly inhibitors. 5.4% of 310,000 active; further: nearly all actives have a fitted effect of over 60% in size
Target sequence (P51450 whole entry, looked up, the tested form may be a part): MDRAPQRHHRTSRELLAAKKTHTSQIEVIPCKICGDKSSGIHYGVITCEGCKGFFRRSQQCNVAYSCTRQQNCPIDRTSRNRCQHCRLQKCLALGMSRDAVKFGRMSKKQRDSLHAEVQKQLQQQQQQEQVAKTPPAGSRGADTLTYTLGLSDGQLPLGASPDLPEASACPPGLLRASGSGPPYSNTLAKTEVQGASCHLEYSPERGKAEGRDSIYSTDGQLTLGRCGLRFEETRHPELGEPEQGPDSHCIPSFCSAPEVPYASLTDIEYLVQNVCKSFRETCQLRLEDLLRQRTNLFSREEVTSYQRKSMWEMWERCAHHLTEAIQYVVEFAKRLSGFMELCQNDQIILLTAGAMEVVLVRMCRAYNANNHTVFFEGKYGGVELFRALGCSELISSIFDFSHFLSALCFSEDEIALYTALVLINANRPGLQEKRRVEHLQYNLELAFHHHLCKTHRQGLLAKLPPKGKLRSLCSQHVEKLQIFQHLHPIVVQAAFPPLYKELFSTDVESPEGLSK
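A Gal4/UAS one-hybrid system in insect cells: metallothionein-promoter Gal4–ROR gamma fusion plus Photinus luciferase reporter. Copper sulfate 700 uM final, 20 hr ambient incubation, luminescent detection after 10 min with reagent.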
DT40 TDP1 no CPT: qHTS for Inhibitors of human tyrosyl-DNA phosphodiesterase 1 (TDP1): qHTS in cells in absence of CPT. Potency, µM (doses to about 46.2 µM), without a hit: at the top dose activity change, negative = growth inhibition, usual class: inhibitors. AID 686978, 2013. 15% of 420,000 active. DT40 Tdp1-/- hTDP1 cells, no CPT, ATP luminescence, 48 h; further: nearly all actives have a fitted effect of over 55% in size
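Growth kinetics read by CellTiter-Glo luminescence after ≥48 hr at 37 °C. Cells: DT40 Tdp1-/- stably carrying human TDP1, 400 per well, compound exposure in the absence of CPT (DMSO vehicle).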
12-LOX inh: Primary qHTS assay for inhibitors of human arachidonate 12S-lipoxygenase (ALOX12): Round 2; Potency, µM (top dose mostly 108 µM), without a hit: at the top dose activity change, negative = inhibition, actives largely listed as inhibitors; purified 12hLO, xylenol orange hydroperoxide absorbance; Polyunsaturated fatty acid lipoxygenase ALOX12 (Homo sapiens), P18054; 1.1% of 580,000 active; AID 1671190, 2021
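Purified human 12hLO at 150 nM in 25 mM Hepes, 0.01% Triton X-100, pH 7.0, preincubated 15 min at room temperature with compound. Reaction started with 40 uM arachidonic acid, 30 min at room temperature. Hydroperoxide measured by Fe-xylenol orange, 573/405 nm absorbance ratio.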
* hit, by the source's call; ? = inconclusive; · = no result given; [ ] = remark or other dose. Compounds with a hit are over-represented: about 15% of the library has one in this group of screens. The call rests on the fitted dose curve; in most records, active means well fitted curve in the direction sought with a large enough effect; inconclusive means small, poorly fitted or top-dose-only effect, or another doubt; inactive means no such curve, though single readings can be large; an effect the other way counts as inactive or inconclusive. On the % scale 0 is the no-effect control and ±100 the full control effect; potency means the concentration at half of the fitted maximal effect.

SMILES	ELG1 repair inh	VP16 counter	DT40 TDP1 CPT	RORg inh	DT40 TDP1 no CPT	12-LOX inh
Cc1ccc(Sc2csc(-c3ccccc3)n2)cc1	·	·	·	·	·	34%
COc1cc(/C=C/C(=O)N2CCN(c3ccccn3)CC2)cc(OC)c1OC	-18%	1%	?	-3%	23µM*	1%
CSc1ccccc1NC(=S)Nc1ccccc1C(F)(F)F	4%	1%	-2%	?	-22%	-11%
CC(=O)c1ccc(OCc2cc(C(=O)N3CCC(c4ccncc4)CC3)no2)cc1	0%	?	12µM*	-7%	5.8µM*	-2%
Cc1ccccc1NC(=O)CCC(=O)N1CC(C)Sc2ccccc21 (configuration not stated)	·	·	?	·	?	-18%
COc1ccc(/C=C2\Cc3ccccc3C2=O)cc1OC	?	-14%	-19%	-1%	?	-2%
CCC(C)NC(=O)c1nc2c(nnn2Cc2ccccc2Cl)c(=O)[nH]1 (configuration not stated)	9%	0%	-7%	-19%	?	-1%
COc1ccc(-n2c(C)cc(C(=O)Cn3nc(C(=O)O)c4ccccc4c3=O)c2C)cc1	-16%	1%	?	22%	16µM*	?
Cc1ccc(F)cc1NC(=O)CCc1ncc(-c2ccc(F)cc2)o1	·	·	·	·	·	-3%
CCN(CC(=O)Nc1c(F)cccc1F)C(=O)c1ccc(NC(=O)CC2SC(N3CCCC3)=NC2=O)cc1 (configuration not stated)	?	·	4%	·	-18%	?
O=C(Cn1cnc2c(cnn2-c2ccc(F)cc2)c1=O)NCc1ccco1	-29%	-4%	2.9µM*	29%	5.8µM*	2%
CSc1ccc(CN2CCC(N3CCC(C(=O)NC4CC4)CC3)CC2)cc1	·	·	21µM*	·	8.2µM*	-1%
COC1CCCOC12CCN(C(=O)c1ccc3n[nH]nc3c1)CC2 (configuration not stated)	·	·	·	·	·	37%
Cc1cccc(N2CCN(C(=O)CN3CCOc4ccccc43)CC2C)c1 (configuration not stated)	?	-2%	23µM*	12%	?	?
O=C(N/N=C1\CC(c2ccccc2)Oc2ccccc21)c1cccnc1 (configuration not stated)	?	4µM*	?	5.6µM*	21µM*	4%
O=C(CSc1nc2ccccc2[nH]1)Nc1nc(-c2ccc(Br)cc2)cs1	?	-23%	23µM*	?	16µM*	-3%
Cc1ccsc1CN(C)C(=O)C1CCCN(C2CCN(C(=O)C3CC3)CC2)C1 (configuration not stated)	·	·	·	·	·	17%
CCc1ccc(NC(=O)Cn2c(=O)c3cccn3c3ccccc32)cc1	30%	-19%	16µM*	-40%	4.1µM*	?
O=C(Nc1nc(-c2ccncc2)cs1)c1ccc(S(=O)(=O)N2CCCCC2)cc1	·	·	·	·	·	-3%
O=C(Cc1ccccc1O)NCc1cccnc1Oc1ccc(F)cc1F	·	·	·	·	·	6%
CCN(CC)C(=O)c1sc(NC(=O)c2c(OC)cccc2OC)c(C#N)c1C	1%	-6%	15%	26%	-6%	-4%
CCn1c(-n2nc(C)cc2C)nc2c1c(=O)n(Cc1c(F)cccc1Cl)c(=O)n2C	·	·	·	·	·	6%
COc1ccc(CN(C)C(=S)Nc2ccc(OC(F)F)cc2)cc1	?	?	-17%	?	?	2%
N#C/C(=N\Nc1ccc(S(=O)(=O)N2CCCCCC2)cc1)C(N)=S	21µM*	?	?	11µM*	?	?
CCCCCC(=O)NNC1=NCC(Cc2cccc(Cl)c2)S1 (configuration not stated)	-15%	5µM*	-37%	0.79µM*	?	-29%
SMILES	ELG1 repair inh	VP16 counter	DT40 TDP1 CPT	RORg inh	DT40 TDP1 no CPT	12-LOX inh
N#CC(=C1C=CC(=NO)C(Cl)=C1)c1ccccc1	·	·	0.65µM*	·	1.3µM*	?
c1ccc(COc2ccc(CNc3ccc(Oc4ccccc4)cc3)cc2)cc1	·	·	·	·	·	2%
CCOC(=O)c1c(NC(=S)Nc2ccc(OC)cc2)sc2c1CCCCC2	23%	?	2%	?	-9%	-17%
S=C(NCc1ccccc1)Nc1ccc(Cl)cc1	-4%	?	-29%	4.5µM*	?	?
CCOC(=O)c1c(C)nc2c(c1-c1ccc(OC)c(OC)c1)C(=O)c1ccccc1-2	-27%	-3%	23µM*	-25%	?	0%[57.4 µM]
COc1ccc(/C=C\c2onc(C)c2S(=O)(=O)N2CCC(C(=O)Nc3ccccc3OC)CC2)cc1	·	·	?	·	23µM*	-22%
O=C(NC(=S)Nc1cnc2ccccc2c1)c1ccccc1	?	?	-12%	5.6µM*	-25%	-21%
O=C(c1ccncn1)N1C[C@@H](COCC2CC2)[C@H](c2ccncc2)C1	·	·	·	·	·	3%
N#C/C(=N/Nc1ccc([N+](=O)[O-])cc1)C(=N)N1CCCCC1	?	-12%	-18%	-1%	-1%	?
COc1ccc(-c2cc(N3CCCC(NC(=O)c4ccc(F)cc4F)C3)n[nH]2)cc1 (configuration not stated)	·	·	·	·	·	13%
O=C(NNC1=C(C(=O)C(F)(F)F)CCC1)c1ccccc1Cl	?	6.3µM*	1.3µM*	5.6µM*	1µM*	0%
Cc1sc2ncnc(N3CCC(C(=O)Oc4cccc(Cl)c4Cl)CC3)c2c1C	2%	-5%	-16%	-2%	-26%	-2%
CC(NC(=S)Nc1ccc(Cl)cc1Cl)C(c1cccs1)N1CCCC1 (configuration not stated)	-11%	?	?	11µM*	?	?
CSc1ccccc1NC(=S)NCc1ccc(Cl)cc1	?	11µM*	-2%	7.1µM*	-1%	14%
